Screening data deposited in PubChem BioAssay by National Center for Advancing Translational Sciences (NCATS).
IL1B secr inh: qHTS for Inhibitors of Inflammasome Signaling: IL-1-beta AlphaLISA Primary Screen | 4.7% of 360,000 active | THP-1 LPS/ATP IL-1B secretion, AlphaLISA, 16 h; stronger effect = lower value | activity change, % at 57.5 µM; in the data active = activity change below about -50%; inconclusive = mostly about -30% to -49%
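THP-1 cells pretreated 1 hr with compounds (up to 57.5 uM final), then stimulated with LPS (250 ng/mL final) plus ATP (1.25 mM final); secreted IL-1B measured by AlphaLISA after 16 hr, decreased signal indicating inhibition.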
USP2a block: qHTS Assay for Inhibitors of Ubiquitin-specific Protease USP2a Using CHOP2 as the Reporter; AID 463254, 2010; Potency, µM (top dose mostly 38.3 µM), usual class: inhibitors; 0.01% of 330,000 active; USP2 core, Ub-CHOP2 coupled fluorogenic reporter, 485/531
Target sequence (O75604 whole entry, looked up): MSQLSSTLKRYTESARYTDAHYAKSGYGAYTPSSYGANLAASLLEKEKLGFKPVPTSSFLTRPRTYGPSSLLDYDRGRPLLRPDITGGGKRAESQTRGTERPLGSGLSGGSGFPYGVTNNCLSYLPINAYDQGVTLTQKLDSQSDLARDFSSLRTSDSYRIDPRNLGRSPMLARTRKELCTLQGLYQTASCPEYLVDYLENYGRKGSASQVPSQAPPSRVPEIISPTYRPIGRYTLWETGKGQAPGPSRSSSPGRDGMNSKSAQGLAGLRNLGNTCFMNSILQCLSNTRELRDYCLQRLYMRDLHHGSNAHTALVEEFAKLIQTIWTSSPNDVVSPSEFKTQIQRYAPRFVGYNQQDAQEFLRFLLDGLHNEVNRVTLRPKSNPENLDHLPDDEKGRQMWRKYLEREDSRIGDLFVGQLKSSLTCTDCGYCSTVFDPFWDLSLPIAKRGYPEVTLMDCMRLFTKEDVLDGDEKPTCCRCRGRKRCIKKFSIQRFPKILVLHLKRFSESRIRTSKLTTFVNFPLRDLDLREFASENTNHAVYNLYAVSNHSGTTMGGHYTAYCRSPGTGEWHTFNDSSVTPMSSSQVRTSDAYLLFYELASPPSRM
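Deubiquitinase activity read as fluorescence (485/531 nm) after Ub-CHOP2 cleavage activates the enterokinase reporter on its substrate; USP2 core 10nM, Ub-CHOP2 and substrate 25nM each, 30min compound preincubation then 60min RT; data normalized to NEM, curves fitted.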
USP1 inh: Inhibitors of USP1/UAF1: Primary Screen. Ubiquitin carboxyl-terminal hydrolase 1 (Homo sapiens), O94782. recombinant USP1/UAF1, Ub-Rhodamine cleavage fluorescence. Potency, µM (doses to about 57.1 µM), usual class: inhibitors. 0.23% of 390,000 active; note: nearly all actives have a fitted effect of over 60% in size
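In this screen, compounds sit with the deubiquitinase complex (1nM) for 15 min at room temperature before Ub-Rho is added at 150nM final. Fluorescence rise is then followed for 6 reads every 60 seconds.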
ATXN2 expr inh: Primary qHTS for Inhibitors of ATXN expression | HEK-293 ATXN2-luciferase reporter, luminescence, 24 h | 0.72% of 360,000 active | Potency, µM (series often up to 57 µM), most hits filed as inhibitors; note: nearly all actives have a fitted effect of over 55% in size
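qHTS (up to 57 uM final) was run with 24 h compound exposure of reporter cells at 37 °C. Each well was multiplexed: SteadyGlo luminescence measured ATXN2-luciferase expression after a fluorogenic Gly-Phe-AFC viability readout (25 uM final).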
ATXN viability: Viability Counterscreen for Primary qHTS for Inhibitors of ATXN expression; Potency, µM (titrated, usually from 56.7 µM), actives largely listed as cytotoxic; 0.49% of 400,000 active; AID 651635, 2014; S2 cells (HEK-293 line with an ATXN2-luciferase reporter) viability, CellTiter-Fluor protease fluorescence, 24 h; note: nearly all actives have a fitted effect of over 40% in size
Large screens that a line does not name were inactive. Hits are enriched below; roughly 4.8% of the tested compounds scored in any of these assays. Unless noted, calls come from the whole dose curve; as a rule, active = well fitted curve in the direction sought with a large enough effect; inconclusive = small, poorly fitted or top-dose-only effect, or another doubt; inactive = no such curve, though single readings can be large; an effect the other way counts as inactive or inconclusive.

CC1(C(=O)Nc2cnc3ccccc3c2)CCN1C(=O)CC(c1ccccc1)c1ccccc1 (stereo not drawn)	ATXN2 expr inh inconclusive, ATXN viability inconclusive (no result: USP2a block, USP1 inh)
O=C1Nc2cc(C(=O)NCCN3CCCCCC3)ccc2S/C1=C/c1ccccc1F	IL1B secr inh -102, ATXN viability inconclusive (no result: USP2a block, ATXN2 expr inh)
O=C(CSc1nc(-c2ccccc2)[nH]c1-c1ccccc1)Nc1ccc2c(c1)OCO2	ATXN2 expr inh 20µM, ATXN viability inconclusive (no result: IL1B secr inh, USP2a block)
CC1=C(C(=O)Nc2ccccc2)C(c2ccc(O)cc2)n2nc(-c3ccc(Cl)cc3)nc2N1 (stereo not drawn)	ATXN viability 28.2µM (no result: IL1B secr inh, USP2a block)
CN(C)c1ccc(C=c2c3ccccc3n3c2c2ccccc2[n+]3C)cc1	IL1B secr inh -66, USP1 inh inconclusive, ATXN2 expr inh 6.3µM, ATXN viability inconclusive (no result: USP2a block)
CNc1ccccc(C(=O)/C=C/c2ccccc2OC)c1=O	IL1B secr inh -104, USP1 inh inconclusive, ATXN2 expr inh inconclusive, ATXN viability inconclusive
COc1ccc(-c2nc(NC(=O)c3[nH]c(C)c(C(C)=O)c3C)sc2C)cc1	IL1B secr inh -82, USP1 inh inconclusive
COC(=O)C(Cc1ccc(O)cc1)NC(=O)Cn1cc(C)c(=O)[nH]c1=O (stereo not drawn)	none (no result: USP2a block)
CCOC(=S)SCC(=O)Nc1nccs1	IL1B secr inh -99, ATXN viability inconclusive
O=C(Nc1cccc(Cl)c1)N1CCc2ccccc2C1	none
CC(C)Oc1ccc(F)cc1-c1cc(C(=O)Nc2ccccc2)[nH]n1	IL1B secr inh -69 (no result: USP2a block, USP1 inh)
C#CC[N+](C)(C)C(C#Cc1ccccc1)CC=C (stereo not drawn)	IL1B secr inh -72.9
O=C1NC[C@H](CCCCN2C[C@H](Cc3ccc(O)cc3)N(Cc3ccccc3)C(=O)C2=O)N(CCc2ccccc2)C1=O	none (no result: USP2a block, USP1 inh)
Cc1nn(Cc2ccc(F)cc2)c2sc(C(=O)Nc3nccs3)cc12	none
COC(CN(C(=O)CCl)C(C(=O)NC1CCCCC1)c1ccc(C)cc1)OC (stereo not drawn)	IL1B secr inh -92.6, ATXN viability inconclusive
CN1OC[C@@H]2CN(C(=O)NC3CCCCC3)[C@H](c3ccc(N4CCCCC4)cc3)C[C@@H]21	none (no result: USP2a block, USP1 inh)
c1ccc(-c2nc(NC3CCCC3)c3ccccc3n2)cc1	IL1B secr inh -63
CCc1nc(C)cn1S(=O)(=O)c1ccc([N+](=O)[O-])cc1	none
CCc1nc(Nc2cccc(F)c2)c2oc3ccccc3c2n1	none
O=C(CNC(=O)N1CC(=O)Nc2ccccc21)Nc1ccc(Cl)cc1Cl	none (no result: USP2a block, ATXN2 expr inh)
COCC(=O)Nc1sc2c(c1C(=O)OC)CCCC2	none
CCc1ccc([C@@H]2C[C@H]3[C@@H](CN2S(=O)(=O)c2ccc(C)cc2)C(=O)C[C@@H](c2cccc(Cl)c2)N3S(=O)(=O)c2ccc(C)cc2)cc1	none (no result: USP2a block)
Cc1cc(C(O)c2ncc(-c3ccc(Oc4ccccc4)cc3)[nH]2)ccc1F (stereo not drawn)	IL1B secr inh -53, ATXN2 expr inh inconclusive, ATXN viability inconclusive (no result: USP2a block, USP1 inh)
Cc1ccc(-c2csc(NC(=O)c3c(C)noc3C)n2)cc1	none
Cc1cccc(Cn2nc(C(C)(C)C)cc2C(=O)Nc2ccc(F)cc2)c1	IL1B secr inh -53.2, USP1 inh inconclusive, ATXN2 expr inh inconclusive, ATXN viability inconclusive
O=C1C2CC=CCC2C(=O)N1c1ccc(NCCc2ccc(O)cc2)c([N+](=O)[O-])c1 (stereo not drawn)	IL1B secr inh -83
COc1ccc(NCc2ccc3c(c2)OCO3)cc1Cl	IL1B secr inh -93, USP1 inh inconclusive
CSc1ccccc1NC(=O)C1=CC(c2cccs2)=NS(=O)(=O)N1C	none
CCOc1ccc(NC(=O)c2cc3c(=O)n4cccc(C)c4nc3s2)cc1	none (no result: IL1B secr inh, USP2a block)
CCC1(C2CCN(Cc3ccccn3)CC2)NC(=O)N(CC2COc3ccccc3O2)C1=O (stereo not drawn)	none (no result: IL1B secr inh, USP2a block, USP1 inh, ATXN2 expr inh)
O=C(NCCCc1ccccc1)c1ccc(F)cc1	none
COc1ccc(NC(=O)COc2cccc(C(F)(F)F)c2)cn1	none
COc1ccc2cc3cc(C(=O)NCc4ccc(C)cc4)oc3nc2c1	none (no result: IL1B secr inh, USP2a block)
Cc1ccc(NN2C(=O)C=CC2=O)cc1	none
Cc1ccccc1-c1cccc(CN2CCc3nnc(C(NS(C)(=O)=O)C(C)C)n3CC2)c1 (stereo not drawn)	none (no result: IL1B secr inh, USP2a block, USP1 inh, ATXN2 expr inh)
Cc1cnc(CN2CCc3c([nH]c4ccccc34)C2C2CCCCC2)[nH]1 (stereo not drawn)	IL1B secr inh -78.5
